Results reported in PubChem BioAssay AID504832 (National Center for Advancing Translational Sciences (NCATS), 2011).
Hit rate of the full screen: of about 310,000 compounds, about 18,000 (5.8%) were called active. Entries that show only a call come without a potency. Inconclusive results (about 22%) are left out. Calls follow the shape of the dose curve; as a rule, active = well fitted inhibition curve with a large enough effect; inconclusive = small, poorly fitted or top-dose-only effect, or another doubt; inactive = no such curve, though single readings can be large or run the other way. For the sample, actives were picked, then their nearest neighbours and some compounds at random.

Experiment: Primary qHTS for delayed death inhibitors of the malarial parasite plastid, 48 hour incubation
Details: P. falciparum luciferase growth in erythrocytes; series mostly up to 28.7 µM
Outline: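 Parasite viability was followed by luminescence of a genomically integrated firefly luciferase. Cultures held 0.1% parasitemia at 2% hematocrit (final), incubated under 5% CO2 at 37 C.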
Potency is read from the fitted curve at half-maximal effect.

Compound | Potency | activity change, negative = inhibition
CS/C(=C\C(=O)c1ccco1)Nc1ccccc1Cl | 8.28 µM (active) | 
CCn1c(=O)c(=O)[nH]c2c(=O)oc3ccc(S(=O)(=O)Nc4ccc(OC)cc4)cc3c21 | inactive | 
COc1ccc(CNC(=O)c2cc(=O)c3c(C)cc(C)cc3o2)cc1 | inactive | 
CCn1c(CC(=O)Nc2ccccc2C)nnc1SCC(=O)NC1=NCCS1 | inactive | 
COc1ccc(CC(NC(C)=O)C(=O)NC2CCN(C(=O)c3ccc(Cl)cc3)CC2)cc1 (stereo not drawn) | inactive | 
O=C(CNC(=O)c1cccs1)N/N=C/c1cccc(Br)c1 | inactive | 
CCOC(=O)c1cc(S(=O)(=O)NCCc2ccc(OC)c(OC)c2)cn1C | inactive | 
CCOC(=O)C1CCCN(S(=O)(=O)c2ccc(-n3cnnn3)c(C)c2)C1 (stereo not drawn) | inactive | 
CN(CCOc1ccc(Br)cc1)CC(=O)Nc1cccc(S(=O)(=O)NC2=NCCC2)c1 | inactive | 
CCOc1ccc(NC(=O)COC(=O)C2CCC(=O)N2)c([N+](=O)[O-])c1 (stereo not drawn) | inactive | 
Cc1ccc(-c2nn(-c3ccccc3)cc2/C=C2\SC(=S)N(CCCCCC(=O)O)C2=O)o1 | 4.65 µM (active) | 
COc1ccc(S(=O)(=O)N2CCN(C(=S)NCC3CCCO3)CC2)cc1OC (stereo not drawn) | 1.85 µM (active) | 
CC(C)OC(=O)c1ccc(COc2ccc3ccc(=O)oc3c2)o1 | inactive | 
Cc1ccsc1C(=O)NCCc1ccco1 | inactive | 
CCc1ccc(C(=O)NN=C2CCCCCC2)s1 | inactive | 
COc1ccc(S(=O)(=O)NC(C)c2ccccc2)cc1C(=O)N1CCCCC1 (stereo not drawn) | inactive | 
O=C(Nc1ccc(N2CCN(C(=O)c3ccccc3)CC2)c(Cl)c1)c1ncn[nH]1 | 11.7 µM (active) | 
CCOCCCNC(=O)C1(O)c2cc(Br)ccc2NC(=O)N1c1ccc(C)c(C)c1 (stereo not drawn) |  | -7.48% [at 0.00184 µM] (inactive)
CCCCN(C(=O)c1nn(C)c(=O)c2ccccc12)c1c(N)n(CCC)c(=O)[nH]c1=O | inactive | 
CCOC(=O)C1CCN(C(=O)COc2cccc3ccccc23)CC1 | inactive | 
COc1ccccc1/C=C/CN1CCC(CO)(Cc2ccccc2)CC1 | 11.7 µM (active) | 
Cc1cnc(C)c(N2CCN(C(=O)C3CCC(=O)N(CCc4cccc(F)c4)C3)CC2)n1 (stereo not drawn) | inactive | 
COc1ccc(-n2c(-c3ccccc3)nc3ccccc3c2=O)cc1 | inactive | 
COc1cc(C(c2c(NC(=O)c3ccco3)sc(C)c2C)N2CCOCC2)cc(OC)c1OC (stereo not drawn) | 10.4 µM (active) | 
Cc1c(CCC(=O)O)c(=O)oc2cc(OCc3ccc(Br)cc3)ccc12 | inactive | 
Cc1ccc2occ(/C=N/NC(=O)c3ccccc3C)c(=O)c2c1 | inactive | 

Compound | Potency | activity change, negative = inhibition
O=C(CCCCn1c(=O)[nH]c2ccccc2c1=O)NCc1ccc2c(c1)OCO2 | inactive | 
COc1ccc2oc(C(=O)OCC(=O)N(CC(C)C)c3c(N)n(Cc4ccccc4)c(=O)[nH]c3=O)c(C)c2c1 | inactive | 
CNS(=O)(=O)c1ccc(C(=O)NCC(=O)NCCc2ccc3c(c2)OCCO3)cc1 | inactive | 
Cc1cc(SCc2c(F)cccc2Cl)nc(=O)[nH]1 | inactive | 
Cc1ccc(C(=O)CSc2nnc(Cn3nnc4ccccc43)n2C)cc1 | inactive | 
Nc1c(N(CCCO)C(=O)C2CCCC2)c(=O)[nH]c(=O)n1Cc1ccccc1 | inactive | 
O=C(N/N=C/c1ccc(OC(=O)c2ccccc2Cl)cc1)c1ccc(O)cc1 | inactive | 
Cc1cc(-c2csc(N)n2)c(C)n1-c1ccccc1 | 14.7 µM (active) | 
CCCCCCCNC(=O)C1(CC2CC(c3cccc(Br)c3)=NO2)CCN(C(=O)c2cc(OCC)c(OCC)c(OCC)c2)CC1 (stereo not drawn) | 0.657 µM (active) | 
COc1ccc(OCC(O)CN(C)C(=O)C(C)Oc2ccccc2)cc1 (stereo not drawn) | inactive | 
O=C(Nc1c2c(nc3ccccc13)CCCC2)c1ccccc1Br | inactive | 
CC(C)(C)NC(=O)NC(=O)COC(=O)Cc1ccc(Cl)cc1Cl | inactive | 
COc1cccc(C(=O)N2CCCC(CCC(=O)NCc3ccc(F)c(F)c3)C2)c1 (stereo not drawn) | inactive | 
Cc1cc2cc(CNC(=O)c3ccc(S(=O)(=O)N4CCOCC4)cc3)ccc2[nH]1 | 13.1 µM (active) | 
CCOc1cccc2cc(C(=O)OCC(=O)Nc3c(C)cccc3CC)c(=O)oc12 | inactive | 
CCc1cccc(CC)c1NC(=S)NCc1ccc2[nH]c(C)cc2c1 | 4.65 µM (active) | 
Cn1nc(C(F)(F)F)c2cc(C(=O)N3CCOCC3)sc21 | inactive | 
Cc1ccccc1NC(=O)C1CCN(C(=O)NC2CCCCC2)CC1 | inactive | 
O=C1C=C(c2cccc(Cl)c2O)C[C@@H](c2ccc(F)cc2)C1 | 2.08 µM (active) | 
Cc1ccc(CCNC(=O)c2ccc3nc4ccccc4c(=O)n3c2)cc1 | inactive | 
COCCN1C(=O)C(=O)/C(=C(/O)c2ccc(S(=O)(=O)N3CCOCC3)cc2)C1c1ccc(O)c(OC)c1 (stereo not drawn) | inactive | 
CC(C)NC(=O)COCc1cc(-c2ccc3c(c2)OCO3)on1 | inactive | 
Cc1ccccc1NC(=O)Cc1nc(COC(=O)c2ccc(C(F)(F)F)cc2)cs1 | inactive | 
CCc1ccc(NC(=O)Cn2nnc(C(=O)NCc3ccc(OC)cc3)c2N)cc1 | inactive | 
Cc1cc(=O)n2nc(N3CCCC(C(=O)NCc4ccc(Cl)cc4)C3)sc2n1 (stereo not drawn) | inactive | 
CC(C)c1ccc(N(C(=O)c2ccco2)C(C(=O)NC2CCCC2)c2cccnc2)cc1 (stereo not drawn) | 9.28 µM (active) | 

Compound | Potency | activity change, negative = inhibition
Cn1nccc1C(=O)NC1CCCc2c1cnn2-c1ccccc1F (stereo not drawn) | inactive | 
Cc1cccc(NC(=O)COC(=O)CCc2ccccc2)c1C | inactive | 
COc1ccc(CSc2nnnn2-c2ccc(C(=O)O)cc2)cc1 | inactive | 
CC(C)C(c1nnnn1C1CCCCC1)N1CCN(C(=O)c2ccco2)CC1 (stereo not drawn) | inactive | 
Cc1ccc(N2C(=O)C(Cc3ccccc3)NC2=S)cc1 (stereo not drawn) | inactive | 
CC(C)[C@H](NC(=O)N1CCn2c1nc1ccccc12)C(=O)NCc1ccc2c(c1)OCO2 | inactive | 
CC(C)Cn1c(N)c(C(=O)COC(=O)C2CCCN2C(=O)c2cccs2)c(=O)n(C)c1=O (stereo not drawn) | inactive | 
CC1CCN(C(=O)CCNC(=O)c2ccccc2)CC1 | inactive | 
COc1ccccc1C(=O)N/C(=C/c1ccc2c(c1)OCO2)C(=O)Nc1cccc(C(=O)O)c1 | inactive | 
Cc1noc(C)c1COC(=O)c1cc2ccccc2cc1O | inactive | 
Cc1cccc(NC(=O)Cn2cc(C(=O)c3ccco3)c3ccccc32)c1 | inactive | 
COc1ccc(CCNCc2c(-c3ccccc3)n(C)c3ccccc23)cc1 | 11.7 µM (active) | 
CCCC(C)NC(=O)C1CCN(C(=O)C2CC(=O)N(c3ccc(C)cc3)C2)CC1 (stereo not drawn) | inactive | 
CCCC(c1nnnn1C(C)(C)C)N1CCN(Cc2ccccc2)CC1 (stereo not drawn) | inactive | 
Cn1cnc2c1c(=O)n(Cc1ccccc1C#N)c(=O)n2C | inactive | 
CCn1c(=O)c2ccccc2n(CC(=O)N2CCCc3ccccc32)c1=O | inactive | 
CCCCn1c(N)c(N(CCC(C)C)C(=O)CC2OC(=O)c3ccccc32)c(=O)[nH]c1=O (stereo not drawn) | 8.28 µM (active) | 
CC(C)c1nnc(NC(=O)CCC(=O)N2CCN(c3cccc(Cl)c3)CC2)s1 | inactive | 
Cc1cc(C)n(-c2ccc(NC(=O)C3CCCCN3C(=O)c3cccs3)cc2)n1 (stereo not drawn) | inactive | 
CN1C(C(=O)NCc2ccco2)CC2Cn3c(nc4ccccc43)C21 (stereo not drawn) | inactive | 
O=C(NCCN1CCOCC1)c1ccc(/C=C2\Sc3ccccc3N(Cc3ccc(F)cc3)C2=O)cc1 | 11.7 µM (active) | 
COc1cccc(NC(=O)CN2CCN(CC(=O)Nc3ccccc3Cl)CC2)c1 | inactive | 
COc1ccc(CC(=O)Nc2nc(-c3ccc(F)c(F)c3)cs2)cc1OC | inactive | 
CN1C(=O)[C@H]2[C@@H](C3CC3)N3C(=O)CN(Cc4ccccc4)C(=O)[C@@]3(C)[C@H]2C1=O | inactive | 
CC(Sc1ncnc2c1cnn2-c1ccccc1)C(=O)Nc1ccc(N2CCOCC2)cc1 (stereo not drawn) | inactive | 
O=C(Cc1c(O)c2ccccc2[nH]c1=O)NCc1ccccc1 | inactive | 

Compound | Potency | activity change, negative = inhibition
CC(C)c1ccc(NC(=O)Cn2ncc3ccccc32)cc1 | inactive | 
Cc1ccc(C(C(=O)NCC2CCCO2)N(C(=O)c2snc(C(N)=O)c2N)c2ccc(C(C)C)cc2)o1 (stereo not drawn) | 9.28 µM (active) | 
Cc1nc(NCCN)c(C#N)c2c1COC(C)(C)C2 | inactive | 
CCOc1ccc(CN2CCNC(=O)C2CC(=O)NCCCC2CCCC2)cc1 (stereo not drawn) | inactive | 
Cc1cccc(-c2nc(CS(=O)CC(=O)NC(C)CCc3ccccc3)c(C)o2)c1 (stereo not drawn) | inactive | 
Cc1ccc(N(CC(=O)NCC2CCCO2)C(=O)CNS(=O)(=O)c2ccc(Cl)cc2)cc1 (stereo not drawn) | inactive | 
CCOc1ccc(NC(=O)CCC(=O)n2nc(C)cc2C)cc1 | inactive | 
COC(=O)c1ccc(COC(=O)CNC(=O)c2cccc(OC)c2)o1 | inactive | 
CCC(c1nnnn1C1CCCC1)N1CCN(C(=O)c2ccco2)CC1 (stereo not drawn) | 8.28 µM (active) | 
Oc1ccc(N=Nc2nccs2)c(O)c1 | 9.28 µM (active) | 
COCCNC(=O)c1onc(CSc2cccc(C)c2)c1C(=O)O | inactive | 
Cc1cccc(OC(C)C(=O)N2CCc3ccccc3C2)c1 (stereo not drawn) | inactive | 
Oc1c(C=Nc2cccc3nsnc23)ccc2ccccc12 | inactive | 
Cc1cc(NC(=O)Nc2c[nH]c(=O)[nH]c2=O)ccc1Br | inactive | 
O=C(CSc1n[nH]c(=O)n1-c1ccccc1)Nc1ccccc1C(F)(F)F | inactive | 
Cc1ccccc1NC(=O)C1CCCN(C(=O)NCc2ccccc2)C1 (stereo not drawn) | inactive | 
Cc1cc(NC(=O)CCC(=O)N(c2ccccc2)C(C(=O)NC2CCCC2)c2ccncc2)no1 (stereo not drawn) | inactive | 
O=C(Nc1ccccc1F)c1ccccc1-c1ccccc1 | inactive | 
Nc1nonc1-n1nnc(C(=O)N/N=C/c2ccc(Cl)cc2)c1-c1ccc2c(c1)OCO2 | 0.329 µM (active) | 
COc1ccc(-n2cc(CNC3CCOCC3)c(-c3cccc(F)c3)n2)cc1 | 11.7 µM (active) | 
COc1ccc(C(=O)CCC(=O)Nc2ccc(Cl)cc2)cc1 | inactive | 
Cc1ccn2c(=O)c(C(=O)NCCC3=CCCCC3)c(O)nc2c1 | inactive | 
NC(=O)c1ccc(Nc2ccc3nonc3c2[N+](=O)[O-])cc1 | inactive | 
Cc1cc(C(C)(C)C)cc(S(=O)(=O)Nc2ccc(C(=O)O)cc2)c1C | inactive | 
Cc1ccc(-c2cn(S(=O)(=O)c3cccc([N+](=O)[O-])c3)nc2N)cc1 | 3.29 µM (active) | 
